The source of these data is PubChem BioAssay (EPA / NIEHS).

By AC50 is commonly meant the concentration at which the activity in the assay is half-maximal.

The structures appear in SMILES notation. Active and inactive are the calls of the source. Rule for the calls: active = hit-call score of the fitted dose curve at least 0.9, where 1 is the maximum; inactive = score below 0.9.

Assay [1] can be described thus: APR_HepG2_CellCycleArrest_1hr: Apredica 1-hour HepG2 Assay for Cell Cycle Arrest (AID 2282666). The conditions noted are these: high-content imaging, actives raise or lower the signal. Put shortly:
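HepG2 cells exposed for 1 h to 0.39–200 uM compound (0.5% DMSO). Fixed, Hoechst-stained nuclei imaged by ArrayScan; DNA content quantified by Cell Cycle analysis; bidirectional fit against DMSO.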

Assay [2] in a line: APR_HepG2_MicrotubuleCSK_1hr: Apredica 1-hour HepG2 Assay for Microtubule CSK Stabilty (AID 2282669). Particulars: HepG2 microtubule cytoskeleton imaging, actives raise or lower the signal. Put shortly: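 HepG2 cells exposed 1 h to 0.39–200 uM compound (0.5% DMSO, duplicates), then formaldehyde-fixed, permeabilized and immunostained for alpha-tubulin with Hoechst nuclei. Imaged by ArrayScan high-content analysis; bidirectional fit versus DMSO.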

A short description of assay [3]: APR_HepG2_MitoticArrest_1hr: Apredica 1-hour HepG2 Assay for Mitotic Arrest (AID 2282672). The conditions noted are these: high-content imaging, actives raise or lower the signal. Put shortly:
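HepG2 cells exposed 1 hr to compounds at 0.39–200 uM (0.5% v/v DMSO final), then fixed in 3.7% formaldehyde and immunostained for phospho-histone H3 with Hoechst 33342. Mitotic arrest scored by automated fluorescence imaging, fitted bidirectionally versus DMSO.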

Assay [4] can be described thus: APR_HepG2_P-H2AX_1hr: Apredica 1-hour HepG2 Assay for H2AX Phosphorylation (AID 2282673). The conditions noted are these: high-content imaging, actives raise or lower the signal. Put shortly: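 HepG2 dosed 1 hr at 0.39-200 uM (0.5% DMSO final), duplicate. Fixed in 3.7% formaldehyde, Triton permeabilized, immunostained for phospho-histone H2A.x (1:200) with Hoechst 33342; ArrayScan 20x imaging, bidirectional fit vs DMSO.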

Assay [5] is described as follows: APR_HepG2_MitoMass_1hr: Apredica 1-hour HepG2 Assay for Mitochondrial Mass (AID 2282674). Particulars: high-content imaging, actives raise or lower the signal. Put shortly:
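HepG2 cells dosed 1 hr with 0.39-200 uM compound (0.5% DMSO), duplicate wells. Mitochondria stained with 250 nM MitoTracker Red CMXRos for 30 min before formaldehyde fixation, imaged at 20x by ArrayScan; bidirectional fit versus DMSO.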

Assay [6] can be described thus: APR_HepG2_MitoMembPot_1hr: Apredica 1-hour HepG2 Assay for Mitochondrial Membrane Potential (AID 2282675). Particulars: imaging, actives raise or lower the signal. Put shortly: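 HepG2 cells dosed 1 hour with 0.39–200 uM compound in duplicate, 0.5% DMSO final. MitoTracker Red CMXRos (250 nM, 30 min) loaded before formaldehyde fixation; fluorescence quantified by high-content imaging, bidirectional fitting versus DMSO.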

Assay [7] is described as follows: APR_HepG2_CellLoss_1hr: Apredica 1-hour HepG2 Assay for Cell Loss (AID 2282668).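 Note: curves fitted both ways against DMSO so gain or loss of cells counts.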 The conditions noted are these: high-content imaging. Put shortly:
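HepG2 cells were treated for 1 h with compound at 0.39–200 uM, in duplicate, in 0.5% DMSO. After formaldehyde fixation, Hoechst 33342-stained nuclei were imaged on an ArrayScan to count cells. Data were fitted bidirectionally versus DMSO.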

Assay [8] can be described thus: APR_HepG2_CellCycleArrest_24hr: Apredica 24-hour HepG2 Assay for Cell Cycle Arrest (AID 2282905).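 Note: cell cycle arrest scored as ratio of 2N to 4N nuclear DNA content.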 Particulars: imaging, actives raise or lower the signal. Put shortly:
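Compounds at 0.39–200 uM (0.5% DMSO) for 24 h, then fixed and Hoechst 33342 stained. Cell-cycle analysis of nuclear DNA content by high-content imaging, fitted bidirectionally versus DMSO.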

The nature of assay [9]: APR_HepG2_NuclearSize_1hr: Apredica 1-hour HepG2 Assay for Nuclear Size (AID 2282670). The conditions noted are these: high-content imaging, actives raise or lower the signal. Put shortly:
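HepG2 cells dosed 1 hr with 0.39–200 uM compound (0.5% DMSO), formaldehyde-fixed, Hoechst 33342-stained and imaged at 20x; nuclear diameter from nuclear stain, fitted bidirectionally against DMSO.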

Assay [10] is described as follows: APR_HepG2_p53Act_1hr: Apredica 1-hour HepG2 Assay for p53 Activation (AID 2282671). The conditions noted are these: high-content imaging, actives raise or lower the signal. Put shortly: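 HepG2 cells treated 1 h with compound at 0.39–200 uM (10 concentrations, duplicate) in 0.5% DMSO. Formaldehyde-fixed, permeabilised cells immunostained for p53 with Hoechst 33342; high-content imaging, bidirectional fit versus DMSO.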

Take `CCCCOC(=O)c1ccccc1C(=O)O`: the outcome in assay [1], in [2], in [3], in [4], in assay [5] and in assay [6] was inactive.

For the compound `CCOP(=O)(OCC)Oc1cc(C)nc(C(C)C)n1`, the result in assay [1], in [7], in [2], in assay [3], in [4] and in assay [5] was inactive. Moreover, the compound was called inactive in [6] and in [8].

`Cc1ccn2nc(S(=O)(=O)Nc3c(F)cccc3F)nc2n1`: the compound was classed as inactive in assay [1], in assay [7], in assay [3], in assay [4], in assay [5] and in assay [6]. Also, the compound was classed as inactive in assay [8].

On to `CCNc1nc(Cl)nc(NC(C)(C)C#N)n1`, for which the compound was called inactive in [1], in assay [7], in [9], in assay [3], in assay [4] and in [5]. Besides, the compound was called inactive in assay [6] and in [8].

Take `CN(C)NC(=O)CCC(=O)O`: the outcome in [2], in assay [9], in [3], in assay [4], in assay [5] and in assay [6] was inactive.

Regarding `CON=C(C(=O)OC)c1ccccc1CON=C(C)c1cccc(C(F)(F)F)c1`, the result in assay [9], in assay [3], in assay [4], in [5], in assay [6] and in assay [8] was inactive.

Consider `CCCSP(=O)(OCC)Oc1ccc(Br)cc1Cl` (configuration not stated), for which the call in [2], in [9], in assay [3], in assay [4], in assay [5] and in assay [6] was inactive.

Turning to `Cc1cc(C2CC2)nc(Nc2ccccc2)n1`, the call in assay [7], in assay [3], in assay [4] and in assay [5] was inactive. Also, in assay [6], the AC50 was 29.2 µM (active).

Consider `CCOP(=S)(OCC)OC(Cl)C(Cl)(Cl)Cl` (configuration not stated), for which the outcome in [7], in [9], in [3], in [4], in assay [5] and in [6] was inactive.

`CC(C)=CC1C(C(=O)OCN2C(=O)C3=C(CCCC3)C2=O)C1(C)C` (configuration not stated): the outcome in assay [7], in assay [2], in [3], in assay [4], in assay [5] and in assay [6] was inactive. Also, the call in [8] was inactive.

As to `O=C(O)c1cc(Oc2ccc(C(F)(F)F)cc2Cl)ccc1[N+](=O)[O-]`, the compound was classed as inactive in assay [7], in assay [9], in assay [3], in assay [4], in assay [5] and in assay [6].

`CCc1cccc(CC)c1N(COC)C(=O)CCl`: the compound was called inactive in assay [9], in assay [3], in assay [4], in [5] and in [6]. Also, in [8], the AC50 is 60.9 µM (active).

`S=C1NCCN1`: the call in [2], in assay [3], in [4], in [5] and in [6] was inactive.

Regarding `CCc1cnc(C2=NC(C)(C(C)C)C(=O)N2)c(C(=O)O)c1` (configuration not stated), the outcome in assay [9], in [3], in assay [4], in assay [5], in assay [6] and in assay [8] was inactive.

On to `CNC(=O)ON=C(SC)C(=O)N(C)C`, for which the compound was called inactive in [7], in [3], in assay [4], in [5] and in assay [6].

For `Nc1nc(N)nc(NC2CC2)n1`, the outcome in [7], in assay [9], in [10], in assay [3], in assay [4] and in assay [5] was inactive. For the same compound, the compound was classed as inactive in assay [6] and in assay [8].

Take `CC(C)N(C(=O)SCC(Cl)=C(Cl)Cl)C(C)C`: the call in [7], in assay [10], in assay [3], in assay [4], in assay [5] and in assay [6] was inactive. The call in [8] was inactive.

`CNc1cnn(-c2cccc(C(F)(F)F)c2)c(=O)c1Cl`: the result in assay [3], in assay [4], in assay [5], in [6] and in assay [8] was inactive.

On to `COc1cc(OC)nc(Sc2cccc(Cl)c2C(=O)O)n1`, for which the outcome in assay [2], in [9], in assay [3], in [4], in assay [5] and in assay [6] was inactive. Moreover, in [8], the compound was classed as inactive.

Turning to `CCOP(=S)(Oc1cnc(C(C)(C)C)nc1)OC(C)C` (configuration not stated), the compound was called inactive in [9], in assay [3], in assay [4], in assay [5] and in assay [6]. Moreover, in assay [8], the concentration at half-maximal activity (AC50) was 152 µM (active).

In the case of `COc1cccc(C(=O)NN(C(=O)c2cc(C)cc(C)c2)C(C)(C)C)c1C`, the compound was classed as inactive in assay [3], in assay [4], in [5] and in assay [6].

With `CCOP(=S)(OCC)Oc1ccc2c(C)c(Cl)c(=O)oc2c1`, the compound was called inactive in assay [3], in assay [4], in assay [5], in [6] and in assay [8].

As for `CCOP(=S)(OCC)Oc1ccc([N+](=O)[O-])cc1`, the compound was classed as inactive in assay [10], in assay [3], in assay [4], in assay [5] and in assay [6].

As to `CCOP(=S)(OCC)SCCSCC`, the compound was called inactive in assay [2], in assay [9], in [10], in [3], in assay [4] and in assay [5]. In assay [6], the compound was classed as inactive.

`COP(=O)(OC)SCn1c(=O)oc2cc(Cl)cnc21`: the call in assay [2], in assay [3], in assay [4], in assay [5] and in [6] was inactive.

Consider `CCC(CC)Nc1c([N+](=O)[O-])cc(C)c(C)c1[N+](=O)[O-]`, for which the compound was classed as inactive in [10], in [3], in assay [4], in [5], in assay [6] and in assay [8].

Turning to `C[Si](Cn1cncn1)(c1ccc(F)cc1)c1ccc(F)cc1`, the result in assay [10], in assay [3], in assay [4], in [5] and in assay [6] was inactive.

For `CN(C)[C@@H]1C(=O)C(C(N)=O)=C(O)[C@@]2(O)C(=O)C3=C(O)c4c(O)cccc4[C@@](C)(O)[C@H]3[C@H](O)[C@@H]12`, the result in assay [9], in assay [3], in assay [4], in [5] and in assay [6] was inactive.

On to `CCOP(=O)(NC(C)C)Oc1ccc(SC)c(C)c1` (configuration not stated), for which the compound was classed as inactive in assay [3], in assay [4], in assay [5] and in [6].

Regarding `CSc1nc(NC(C)C)nc(NC(C)C)n1`, the outcome in assay [7], in [3], in [4], in [5], in [6] and in [8] was inactive.

Take `CC1(C(=O)Nc2ccc(O)c(Cl)c2Cl)CCCCC1`: the result in assay [10], in assay [3], in assay [4], in assay [5], in assay [6] and in assay [8] was inactive.

`CC(C)[C@H](C(=O)O[C@H](C#N)c1cccc(Oc2ccccc2)c1)c1ccc(Cl)cc1`: the result in assay [3], in assay [4], in assay [5] and in [6] was inactive.

`C#CC(C)(C)NC(=O)c1cc(Cl)cc(Cl)c1`: the call in assay [7], in assay [9], in assay [3], in [4], in [5] and in assay [6] was inactive. In [8], the compound was called inactive.

As for `FC(F)C(F)(F)OCC(Cn1cncn1)c1ccc(Cl)cc1Cl` (configuration not stated), the result in [7], in assay [3], in [4], in assay [5] and in assay [6] was inactive.

For the compound `C=C(C)[C@H]1Cc2c(ccc3c2O[C@@H]2COc4cc(OC)c(OC)cc4[C@@H]2C3=O)O1`, the compound was called inactive in assay [7], in [3], in [4], in assay [5] and in assay [6]. Moreover, the AC50 in assay [8] is 0.0391 µM (active).

Regarding `CCOP(=O)(SC(C)CC)N1CCSC1=O` (configuration not stated), the result in assay [2], in [3], in assay [4], in assay [5] and in assay [6] was inactive.

For the compound `COP(=O)(NC(C)=O)SC` (configuration not stated), the outcome in assay [7], in assay [3], in assay [4], in [5], in assay [6] and in [8] was inactive.

Regarding `COP(=O)(OC)OC(Br)C(Cl)(Cl)Br` (configuration not stated), the outcome in assay [2], in assay [9], in assay [3], in assay [4], in assay [5] and in assay [6] was inactive.

For the compound `CC[C@H](C)[C@H]1O[C@]2(C=C[C@@H]1C)C[C@@H]1C[C@@H](C/C=C(\C)[C@@H](O[C@H]3C[C@H](OC)[C@@H](O[C@H]4C[C@H](OC)[C@@H](NC)[C@H](C)O4)[C@H](C)O3)[C@@H](C)/C=C/C=C3\CO[C@@H]4[C@H](O)C(C)=C[C@@H](C(=O)O1)[C@]34O)O2`, the concentration at half-maximal activity (AC50) in assay [7] was 16.5 µM (active); in assay [4], 16.8 µM (active). The result in assay [3], in assay [5] and in [6] was inactive.

For the compound `O=c1ccc(=O)[nH][nH]1`, the compound was classed as inactive in [3], in assay [4], in assay [5] and in assay [6].
